Experimental data: PubChem BioAssay
Active and inactive are the calls of the source.

Assays:
[1] = binders of probe aFSTL3 on microarray, primary screen, stem cell growth factor project, biochemical, small-molecule microarray, fluorescence 635/667 (AID 1064); details: higher = more signal;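 further: measures binding of the biotinylated anti-FSTL3 antibody to printed compounds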
[2] = binders from COS7 lysate, DM2A8 probe, primary screen, torsin A project, cell lysate, small-molecule microarray, fluorescence 635/667 (AID 1065); details: higher = more signal, COS7 lysate expressing mutant human TOR1A
[3] = binders of probe aFGF2 on microarray, primary screen, stem cell growth factor project, biochemical, small-molecule microarray, fluorescence 635/667 (AID 1067); details: higher = more signal;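 further: measures binding of biotinylated aFGF2 protein to printed compounds on slides; z-score merges feature fluorescence and signal-to-noise across triplicate slides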
[4] = binders of probe aFGF10 on microarray, primary screen, stem cell growth factor project, biochemical, small-molecule microarray, fluorescence 635/667 (AID 1071); details: higher = more signal;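 further: score merges 667 nm spot intensity and signal to noise from triplicate slides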
[5] = molecular target: Neurogenic locus notch homolog protein 2 (Homo sapiens) (UniProt Q04721); assay: Notch2 binders on small-molecule microarrays, primary screen, biochemical, small-molecule microarray, 635 nm fluorescence, stem cell growth factors (AID 1073); details: Notch2 binding, higher = more signal
[6] = molecular target: Pro-neuregulin-1, membrane-bound isoform (Homo sapiens) (UniProt Q02297); assay: NRG1 binders on small-molecule microarrays, primary screen, psychiatric disease protein project, biochemical, small-molecule microarray, fluorescence 635/667 (AID 1075); details: NRG1 binding, 635 nm fluorescence, higher = more signal;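 further: score combines 667 nm spot fluorescence with signal to noise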
[7] = test system: Neuregulin-1 EGF-like domain; assay: binders of neuregulin-1 EGF-like domain, primary screen, biochemical, small-molecule microarray, 635 nm fluorescence (AID 1081); details: small-molecule microarray binding, higher = more signal;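 further: binding of the protein to compounds printed on small-molecule microarray slides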
[8] = FRG1 promoter luciferase signal modulators, primary screen, FRG1 inhibition for FSHD, cell-based, C2C12 myotubes, firefly/Renilla luciferase, luminescence (AID 1084); details: higher = more signal, called active from +8 up or from −8 down
[9] = binders of probe aFST on microarray, primary screen, stem cell growth factor project, biochemical, small-molecule microarray, fluorescence 635/667 (AID 1086); details: higher = more signal;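 further: score merges 667 nm fluorescence with signal-to-noise of each printed compound spot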
[10] = binders of probe aHhip on microarray, primary screen, stem cell growth factor project, biochemical, small-molecule microarray, fluorescence 635/667 (AID 1087); details: higher = more signal;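 further: score merges spot fluorescence at 667nm with spot signal to noise ratio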
[11] = test system: PRMT1 (protein arginine N-methyltransferase 1); assay: PRMT1 binders on small-molecule microarrays, primary screen, biochemical, small-molecule microarray, 635 nm fluorescence (AID 1088); details: small-molecule microarray binding, higher = more signal;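 further: binding of Prmt1 protein to compounds spotted on small-molecule microarray slides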
[12] = yeast growth modulation, basal conditions, primary screen, YJM789 clinical isolate, OD600, 24 h (AID 1089);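 further: growth of clinical yeast isolate S. cerevisiae YJM 789 seeded 1000 cells per well; test concentration not given here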; details: S. cerevisiae YJM789 growth, higher = more signal, called active from +8 up or from −8 down
[13] = fission yeast growth modulation, primary screen, strain 972, OD600, 24 h, no modulator (AID 1090);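 further: basal condition with compound alone and no growth modifier present; test concentration not given here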; details: S. pombe 972 growth, higher = more signal, called active from +8 up or from −8 down
[14] = S. cerevisiae growth modulation with rapamycin, primary screen, strain BY4716, OD600, 96 h (AID 1091); details: higher = more signal, called active from +8 up or from −8 down; further: test concentration not given here
[15] = molecular target: Torsin-1A-interacting protein 2 (Homo sapiens) (UniProt Q8NFQ8); assay: LULL1 binders on small-molecule microarray, primary screen, cell lysate, human LULL1 lysate, 635/667 nm fluorescence (AID 1092); details: hLULL1 lysate binding, 635 nm fluorescence, higher = more signal;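 further: probe is lysate of COS7 cells overexpressing human LULL1; score merges per-feature 667 nm fluorescence with signal-to-noise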
[16] = E. coli growth modulation, two-sided OD650, primary screen, E. coli filamentation project, strain DRC41, 24 h (AID 1093); details: OD650, 24 h, higher = more signal, called active from +8 up or from −8 down;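 further: MC1000 strain lacking acrAB efflux and sulA so SOS filamentation is blocked; test concentration not given here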
[17] = small-molecule microarray binders of probe aLefty2, primary screen, biochemical, biotinylated probe, 635/667 nm fluorescence (AID 1094); details: higher = more signal;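 further: score merges spot fluorescence near 667 nm with spot signal-to-noise ratio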
[18] = test system: Noggin (protein binding on small-molecule microarray); assay: Noggin binders on small-molecule microarray, primary screen, biochemical, 635/667 nm fluorescence (AID 1095); details: 635 nm fluorescence, higher = more signal;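 further: score merges 667 nm feature fluorescence with signal to noise over triplicate slides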
[19] = molecular target: Neurogenic locus notch homolog protein 3 (Homo sapiens) (UniProt Q9UM47); assay: NOTCH3 binders on small-molecule microarray, primary screen, biochemical, 635/667 nm fluorescence (AID 1096); details: NOTCH3 binding, 635 nm fluorescence, higher = more signal
[20] = small-molecule microarray binders of probe aEGFR, primary screen, biochemical, biotinylated probe, 635/667 nm fluorescence (AID 1097); details: higher = more signal;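 further: probe is a biotinylated anti-EGFR antibody binding compounds printed on slides; score combines fluorescence near 667 nm and signal to noise of each spot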

Torsin-1A-interacting protein 2 (Homo sapiens), sequence (Q8NFQ8 whole entry, looked up): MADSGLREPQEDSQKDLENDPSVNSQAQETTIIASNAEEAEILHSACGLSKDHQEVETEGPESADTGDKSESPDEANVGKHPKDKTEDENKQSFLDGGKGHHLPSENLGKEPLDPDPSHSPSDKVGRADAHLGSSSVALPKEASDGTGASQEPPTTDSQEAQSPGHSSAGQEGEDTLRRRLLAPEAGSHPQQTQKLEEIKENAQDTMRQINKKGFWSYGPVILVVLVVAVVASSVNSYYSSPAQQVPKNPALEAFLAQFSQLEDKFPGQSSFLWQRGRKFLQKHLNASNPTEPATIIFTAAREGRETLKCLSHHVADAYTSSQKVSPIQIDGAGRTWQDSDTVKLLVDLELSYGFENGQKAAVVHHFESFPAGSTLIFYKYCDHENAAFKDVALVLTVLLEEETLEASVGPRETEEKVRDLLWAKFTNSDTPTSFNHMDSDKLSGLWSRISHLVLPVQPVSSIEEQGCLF
Neurogenic locus notch homolog protein 3 (Homo sapiens), sequence (Q9UM47 whole entry, looked up): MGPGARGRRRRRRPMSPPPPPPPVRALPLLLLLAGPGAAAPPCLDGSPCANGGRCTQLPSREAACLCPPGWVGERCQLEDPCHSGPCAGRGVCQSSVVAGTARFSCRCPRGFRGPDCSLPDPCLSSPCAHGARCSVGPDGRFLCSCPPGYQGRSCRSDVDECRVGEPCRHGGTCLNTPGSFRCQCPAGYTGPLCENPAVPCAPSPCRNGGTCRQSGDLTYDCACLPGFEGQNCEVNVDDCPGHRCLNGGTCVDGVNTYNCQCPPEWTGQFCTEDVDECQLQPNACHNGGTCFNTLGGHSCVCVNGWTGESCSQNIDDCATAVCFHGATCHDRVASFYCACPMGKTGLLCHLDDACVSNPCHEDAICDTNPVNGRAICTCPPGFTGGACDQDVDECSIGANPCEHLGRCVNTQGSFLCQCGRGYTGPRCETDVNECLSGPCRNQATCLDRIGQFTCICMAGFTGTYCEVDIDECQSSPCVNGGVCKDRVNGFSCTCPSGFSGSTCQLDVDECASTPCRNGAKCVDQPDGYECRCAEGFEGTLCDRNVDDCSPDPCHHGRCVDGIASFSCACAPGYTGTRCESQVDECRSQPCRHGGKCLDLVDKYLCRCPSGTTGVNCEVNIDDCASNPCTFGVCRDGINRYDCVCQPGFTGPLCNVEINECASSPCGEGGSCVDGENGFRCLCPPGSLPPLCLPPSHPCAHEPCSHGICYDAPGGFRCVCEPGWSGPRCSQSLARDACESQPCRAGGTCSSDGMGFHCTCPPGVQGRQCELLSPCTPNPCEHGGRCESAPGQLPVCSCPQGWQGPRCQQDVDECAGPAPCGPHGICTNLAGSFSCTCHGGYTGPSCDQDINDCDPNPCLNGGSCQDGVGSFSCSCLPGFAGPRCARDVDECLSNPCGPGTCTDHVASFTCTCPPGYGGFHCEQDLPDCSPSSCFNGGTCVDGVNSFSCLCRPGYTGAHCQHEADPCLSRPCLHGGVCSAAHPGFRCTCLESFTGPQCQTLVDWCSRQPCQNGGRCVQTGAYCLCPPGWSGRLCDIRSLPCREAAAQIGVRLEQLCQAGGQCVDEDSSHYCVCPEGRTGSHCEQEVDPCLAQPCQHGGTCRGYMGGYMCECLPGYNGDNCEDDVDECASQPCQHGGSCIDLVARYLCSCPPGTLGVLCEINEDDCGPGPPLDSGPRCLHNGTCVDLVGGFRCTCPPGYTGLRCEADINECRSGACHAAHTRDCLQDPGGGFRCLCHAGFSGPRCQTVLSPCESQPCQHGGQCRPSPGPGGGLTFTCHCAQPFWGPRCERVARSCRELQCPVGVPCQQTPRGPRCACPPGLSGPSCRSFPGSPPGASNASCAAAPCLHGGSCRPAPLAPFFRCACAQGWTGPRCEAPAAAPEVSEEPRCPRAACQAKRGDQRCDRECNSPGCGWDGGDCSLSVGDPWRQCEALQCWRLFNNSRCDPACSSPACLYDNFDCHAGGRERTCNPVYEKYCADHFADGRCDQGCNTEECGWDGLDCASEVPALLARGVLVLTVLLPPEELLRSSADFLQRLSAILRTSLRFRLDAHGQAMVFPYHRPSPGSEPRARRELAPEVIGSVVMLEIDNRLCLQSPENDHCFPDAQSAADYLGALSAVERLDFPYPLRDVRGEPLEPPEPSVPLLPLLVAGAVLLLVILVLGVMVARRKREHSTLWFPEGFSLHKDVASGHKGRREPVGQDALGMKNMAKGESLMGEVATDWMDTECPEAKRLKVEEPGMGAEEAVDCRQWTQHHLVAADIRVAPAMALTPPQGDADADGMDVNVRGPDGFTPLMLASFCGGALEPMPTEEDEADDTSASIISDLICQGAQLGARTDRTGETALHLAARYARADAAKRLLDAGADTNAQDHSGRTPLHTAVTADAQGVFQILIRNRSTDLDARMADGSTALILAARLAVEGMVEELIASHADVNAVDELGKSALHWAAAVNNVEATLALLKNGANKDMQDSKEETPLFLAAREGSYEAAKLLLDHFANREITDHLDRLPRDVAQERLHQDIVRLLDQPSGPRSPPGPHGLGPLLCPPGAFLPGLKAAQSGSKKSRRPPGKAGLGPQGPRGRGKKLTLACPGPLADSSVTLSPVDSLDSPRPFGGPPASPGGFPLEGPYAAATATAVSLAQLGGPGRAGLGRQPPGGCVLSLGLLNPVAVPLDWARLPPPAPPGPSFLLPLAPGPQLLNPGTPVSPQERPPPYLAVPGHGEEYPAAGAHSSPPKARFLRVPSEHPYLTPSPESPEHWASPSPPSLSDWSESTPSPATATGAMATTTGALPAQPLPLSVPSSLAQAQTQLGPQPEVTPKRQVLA
Pro-neuregulin-1, membrane-bound isoform (Homo sapiens), sequence (Q02297 whole entry, looked up, the tested form may be a part, canonical isoform): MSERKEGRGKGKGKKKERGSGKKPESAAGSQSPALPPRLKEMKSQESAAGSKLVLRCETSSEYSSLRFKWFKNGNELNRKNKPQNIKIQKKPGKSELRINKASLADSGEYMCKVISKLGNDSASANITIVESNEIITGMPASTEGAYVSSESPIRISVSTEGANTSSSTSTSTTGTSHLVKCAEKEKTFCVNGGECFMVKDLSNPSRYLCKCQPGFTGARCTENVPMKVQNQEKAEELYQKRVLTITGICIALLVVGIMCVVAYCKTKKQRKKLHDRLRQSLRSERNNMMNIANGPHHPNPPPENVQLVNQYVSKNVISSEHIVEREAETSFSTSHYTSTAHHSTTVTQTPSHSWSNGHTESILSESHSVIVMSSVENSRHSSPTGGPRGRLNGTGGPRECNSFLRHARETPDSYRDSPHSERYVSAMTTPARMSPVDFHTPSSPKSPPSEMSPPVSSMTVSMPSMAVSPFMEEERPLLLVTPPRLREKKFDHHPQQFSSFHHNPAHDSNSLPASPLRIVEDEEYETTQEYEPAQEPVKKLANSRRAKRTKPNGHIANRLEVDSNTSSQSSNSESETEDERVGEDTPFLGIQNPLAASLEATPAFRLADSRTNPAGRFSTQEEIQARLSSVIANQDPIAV

SMILES | composite z-score [1] | composite z-score [2] | composite z-score [3] | composite z-score [4] | composite z-score [5] | composite z-score [6] | composite z-score [7] | z-score [8] | composite z-score [9] | composite z-score [10] | composite z-score [11] | z-score [12] | z-score [13] | z-score [14] | composite z-score [15] | z-score [16] | composite z-score [17] | composite z-score [18] | composite z-score [19] | composite z-score [20]
CN(C)C(=O)[C@]1(CCS(=O)(=O)c2ccccc2)N=C(c2ccc(OCCCO)cc2)O[C@@H]1c1ccccc1CN=[N+]=[N-] | 0.04 | -0.313 | 0.0308 | 0.849 | 1.55 | 1.14 | 1.29 | -0.882 (inactive) | 1.07 | -0.0994 | 1.55 | 0.106 (inactive) | 0.349 (inactive) | 2.18 (inactive) | 3.48 | 0.157 (inactive) | -0.0079 | 0.136 | 1.09 | -0.025
CCCCN1CC=CC23O[C@@H]4C=CCCOC(=O)C4[C@H]2C(=O)N(CCO)[C@@H]3C1=O (stereo not given in full) | 0.18 | -0.881 | -0.276 | 1.02 | -1.29 | -0.944 | -0.397 | -0.183 (inactive) | -1.01 | 0.176 | -0.0141 | -0.207 (inactive) | -0.492 (inactive) | -0.19 (inactive) | -0.248 | 1.5 (inactive) | -0.182 | 0.132 | -0.414 | -0.167
CC(C)N1CC=CC23O[C@@H]4/C=C\CCCOC(=O)C4[C@H]2C(=O)N(C(C)CO)[C@@H]3C1=O (stereo not given in full) | -0.396 | -0.237 | -0.201 | -0.789 | -0.911 | 0.383 | 0.522 | -0.798 (inactive) | -0.588 | -0.303 | 0.336 | -1 (inactive) | -1.09 (inactive) | -1.08 (inactive) | 1.95 | 1.8 (inactive) | -0.174 | -1.25 | -0.155 | -0.297
C=CCNC(=O)[C@H]1[C@@H]2C(=O)O[C@@H](c3ccccc3)[C@@H](c3ccccc3)N2[C@@H](c2ccc(OCCO)cc2)[C@]12C(=O)Nc1ccc(C#Cc3ccc(OC)cc3)cc12 | -0.179 | 0.897 | 0.0566 | 0.705 | 1.46 | 1.52 | 1.22 | 0.744 (inactive) | 0.624 | 0.289 | 1.56 | 3.23 (inactive) | 2.1 (inactive) | 5.57 (inactive) | 2.75 | 0.741 (inactive) | 0.326 | 1.27 | 1.11 | 0.166
COC(=O)[C@]1(Cc2ccccc2CN=[N+]=[N-])N=C(c2ccc(OCCCO)cc2)O[C@@H]1c1ccccc1N=[N+]=[N-] | 0.0455 | 0.157 | -0.0465 | -0.223 | -0.206 | 0.829 | 1.18 | 3.39 (inactive) | 0.163 | -0.266 | 0.907 | -0.267 (inactive) | -1.58 (inactive) | 36.1 (active) | 1.22 | 1.08 (inactive) | 0.0269 | 0.398 | -0.122 | -0.297
